Consider 38 compounds from PubChem BioAssay (EPA / NIEHS).

Each structure is given as a SMILES string. Active and inactive are the calls of the source. How the source made its calls: active means hit-call score of the fitted dose curve at least 0.9, where 1 is the maximum; inactive means score below 0.9.

Read-out in the assay: Vascular endothelial growth factor receptor 2 (Homo sapiens) (UniProt P35968)
The experiment in a line: BSK_4H_VEGFRII: BioMAP Diversity Plus: 4H Assay for Vascular endothelial growth factor receptor 2 (VEGFR2) Biomarker Activity (AID 2283031).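 On AC50: cell-surface VEGFR2 protein level quantified by ELISA.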 The settings on record: primary human endothelial cells (HUVEC); actives raise or lower the signal. Put shortly:
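Primary human umbilical vein endothelial cells in the BioMAP 4H system were dosed with test chemical, and 24 h later VEGFRII was measured by ELISA. Activity was fitted bidirectionally against DMSO as negative control and baseline.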
On to `Cc1cccc2ccccc12`, for which the result was inactive. As for `CCO[Si](CCCNC(N)=O)(OCC)OCC`, the result was inactive. Still for that read-out and setting: the value for `Clc1ccccc1C(c1ccccc1)(c1ccccc1)n1ccnc1` was “inactive”; that for `c1ccc2n[nH]nc2c1` was “inactive”. On the same count and under the same terms, with `Cc1ccc(C(C)C)cc1` the entry was “inactive”; with `NC(=O)c1nc(-c2cccc(-c3cc(F)ccc3OCC(F)(F)C(F)(F)F)c2)n[nH]1`, “inactive”; with `NCc1cccc(C2CCN(C(=O)c3ccc(C#Cc4ccccc4F)o3)CC2)c1`, “inactive”. The same measure, in the same setting: with `CCCCOC(=O)CC(CC(=O)OCCCC)(OC(C)=O)C(=O)OCCCC` the entry was “inactive”.

In the case of `CN(C)c1ccc(C(=C2C=CC(=[N+](C)C)C=C2)c2ccc(N(C)C)cc2)cc1`, the concentration at half-maximal activity (AC50) was 0.148 µM (active). `CCCCCCCC[Si](OCC)(OCC)OCC`: the outcome was inactive. The same measure, in the same setting: with `Cc1occc1C(=O)Nc1ccc(C(=O)N2CCC(F)(F)/C(=C\C(=O)N3CCC(N4CCCCC4)CC3)c3ccccc32)cc1` the entry was “inactive”. Still for that read-out and setting: the value for `Cc1c2ccccc2c(C)c2c1ccc1ccccc12` was “inactive”; that for `O=C=NCCCCCCN=C=O` was “inactive”; that for `Cc1oc2c(NC(=O)c3c(Cl)cccc3Cl)cccc2c1C(C)(C)O` was “inactive”. On to `CCCCCCCCCCCC[N+](C)(C)C`, for which the outcome was inactive.

As to `O=CCCCC=O`, the result was inactive. Still for that read-out and setting: with `CC[C@H](NC(=O)c1cc(F)ccc1NS(=O)(=O)c1cccc2cccnc12)c1ccccc1` the entry was “inactive”. Regarding `CC(C)(C)c1cc(/C=C2\SC(N)=NC2=O)cc(C(C)(C)C)c1O`, the AC50 is 27.4 µM (active). As to `CCCCCCCCCC(=O)O`, the outcome was inactive. `CC(C)(C)c1csc(-c2cc3cc(OCc4ccccc4CC(=O)O)ccc3o2)n1`: the AC50 is 9.41 µM (active). Still for that read-out and setting: with `CCN(Cc1cccnc1)C(=O)c1cccc(Cl)c1[C@]1(C)C(=O)N(Cc2ccc(OC)cc2OC)c2ccc(Cl)cc21` the figure was 6.81 µM (active). Regarding `CCN(CC)C(=O)c1cc(S(=O)(=O)Cc2ccccc2)c(N2CCC(c3ccccc3)CC2)cc1N(CC)CCN(C)C`, the result was inactive. On the same count and under the same terms, with `O=C1O[C@H]([C@@H](O)CO)C(O)=C1O` the entry was “inactive”; with `CN1C(=O)CC[C@H]1c1cccnc1`, “inactive”; with `Cc1cn([C@H]2C[C@H](N=[N+]=[N-])[C@@H](CO)O2)c(=O)[nH]c1=O`, “inactive”. On the same count and under the same terms, the value for `O=c1ccc2ccccc2o1` was “inactive”; that for `COc1cc(C(=O)NC2CCN(C)CC2)ccc1Nc1ncc2c(n1)N(C1CCCC1)CC(F)(F)C(=O)N2C` was “inactive”. As for `CC(O)CC(C)(C)O` (stereo not drawn), the result was inactive. For `CC(=O)N1CCN(c2ccc(OC[C@H]3CO[C@](Cn4ccnc4)(c4ccc(Cl)cc4Cl)O3)cc2)CC1`, the result was inactive.

In the case of `O=c1[nH]sc2ccccc12`, the outcome was inactive. The same measure, in the same setting: the value for `CC/C(=C(/CC)c1ccc(O)cc1)c1ccc(O)cc1` was “inactive”; that for `CCCCCc1ccc(N)cc1` was “inactive”. The same measure, in the same setting: the value for `CN(C)C(=O)C1(N2CCCCC2)CCN(CC[C@@]2(c3ccc(Cl)c(Cl)c3)CN(C(=O)c3ccccc3)CCO2)CC1` was “inactive”; that for `O=C(O)c1ccccc1C(=O)OCc1ccccc1` was “inactive”.

Regarding `CCCC(=O)OCCC(C)C`, the result was inactive. On the same count and under the same terms, the value for `CN(C[C@@H](CC[N+]12CCC(C3CCCCC3)(CC1)CC2)c1ccc(Cl)c(Cl)c1)C(=O)c1cc(C(F)(F)F)cc(C(F)(F)F)c1` was “inactive”; that for `CCN(Cc1cccc(S(=O)(=O)O)c1)c1ccc(C(=C2C=CC(=[N+](CC)Cc3cccc(S(=O)(=O)O)c3)C=C2)c2ccccc2S(=O)(=O)[O-])cc1` was “inactive”. On the same count and under the same terms, the value for `O=C(O)Cc1cc(I)c(Oc2ccc(O)c(I)c2)c(I)c1` was “inactive”.
